PubChem BioAssay AID894 (National Center for Advancing Translational Sciences (NCATS), 2007)
In all, about 150,000 compounds went through this assay and about 6,500 (4.3%) were called active. About 12% were inconclusive and are not listed. Calls come from the whole dose curve; as a rule, active = well fitted inhibition curve with a large enough effect (not every such curve was filed as active); inconclusive = small, poorly fitted or top-dose-only effect, or another doubt; inactive = no such curve, though single readings can be large or run the other way. This excerpt belongs to a sample that is enriched for actives.

Target: 15-hydroxyprostaglandin dehydrogenase [NAD(+)] (Homo sapiens) (UniProt P15428)
Assay: qHTS Assay for Inhibitors of HPGD (15-Hydroxyprostaglandin Dehydrogenase)
Conditions: purified HPGD, NADH fluorescence kinetic, PGE2 substrate; activity change, negative = inhibition: stronger effect = lower value
How it was run: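 20 nM HPGD preincubated 15 min at room temperature with compound in 50 mM Tris-HCl pH 8, 0.01% Tween 20. Started with 1 mM NAD+ and 30 uM prostaglandin E2; NADH fluorescence (360/450 nm) read 5 times over 30-s intervals, last minus first.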
% is set by controls: 0 for no effect and ±100 for the full control effect; potency is the fitted concentration of half-maximal effect.

Sequence of 15-hydroxyprostaglandin dehydrogenase [NAD(+)] (Homo sapiens) (P15428 whole entry, looked up): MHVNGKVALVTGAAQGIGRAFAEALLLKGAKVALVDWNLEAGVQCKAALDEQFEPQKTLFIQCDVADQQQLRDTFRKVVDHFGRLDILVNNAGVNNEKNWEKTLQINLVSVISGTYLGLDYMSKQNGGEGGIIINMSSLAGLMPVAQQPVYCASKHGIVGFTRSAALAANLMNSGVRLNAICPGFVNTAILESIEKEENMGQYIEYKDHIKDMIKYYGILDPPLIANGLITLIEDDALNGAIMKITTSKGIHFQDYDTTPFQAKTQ

Activity change, negative = inhibition, inactive:
CCOc1ccc(S(=O)(=O)NCC2CCCO2)cc1 (stereo not given) -2.22%
CCCCOc1ccc(C(=O)NCC(=O)OCC(=O)N2CCN(S(=O)(=O)c3ccc(C)cc3C)CC2)cc1 -0.54%
O=[N+]([O-])c1cccc(S(=O)(=O)N2CCCCCC2)c1 -12%
COc1ccc(C)cc1NC(=O)CSc1ccc(Cl)cc1 -13.4%
Cc1ccc(-n2c(C)cc(C(=O)CSc3nnc4ccccn34)c2C)cc1 -16.1%
C=CCn1c(CCNC(=O)c2cccs2)n[nH]c1=S -27.1%
COc1cc2c(cc1OC)C(=O)NCC(C)(C)O2 -19.2%
COc1cc(NC(=O)Nc2ccc(C)cc2)cc([N+](=O)[O-])c1 -10.2%
Cc1nc(SCC(=O)c2ccccc2)c([N+](=O)[O-])[nH]1 -5.29%
CCOc1cc(/C=N/O)cc(Br)c1OC -21.3%
C=CCNC(=O)c1cc2nc(C3CC3)cc(C(F)F)n2n1 -7.97%
CCOC(=O)c1c(NC(=O)C2CCN(S(=O)(=O)c3ccc(Cl)cc3)CC2)sc2c1CCCC2 -27.2%
CS(=O)(=O)N(Cc1ccccc1)c1ccc(C(=O)NN=C2CCCCCC2)cc1 -5.89%
CCN(C(=O)COC(=O)c1cc(NS(=O)(=O)c2ccc(Cl)c([N+](=O)[O-])c2)ccc1O)C1CCCCC1 -7.74%
Cc1cccc(N2Cc3ccccc3C2=NC(=O)c2ccc(Cl)nc2)c1 -15.5%
Cc1nnnn1/C(=C\c1ccccc1)C(=O)OCC(=O)N1CC2(C)CC1CC(C)(C)C2 (stereo not given) -7.09%
CCN(C(=O)CSc1ncn[nH]1)c1cccc2ccccc12 -11.5%
O=C(N/N=C/c1c(Cl)[nH]c2ccccc12)c1sc2ccccc2c1Cl -16.9%
CCCN(CCC)C(=S)Nc1cc(C(=O)OC)ccc1C(=O)OC -9.23%
CCn1c(SCC(=O)c2ccc3ccccc3c2)nnc1-c1cccs1 -18.4%
CC(Sc1cccc[n+]1[O-])C(=O)Nc1cccc(S(=O)(=O)N2CCOCC2)c1 (stereo not given) -20.6%
Cc1cc(Cl)ccc1NC(=S)NCCCN1CCCC1=O -1.25%
Cc1cc(C)cc(NC(=S)NCc2ccc(F)cc2)c1 -19.9%
COc1cc(/C=C/C(=O)N2c3ccccc3Sc3ccc(C(F)(F)F)cc32)cc(OC)c1OC -14.1%
CC(=O)Nc1ccn(Cc2c(F)cccc2Cl)n1 -0.326%
Cc1cc(C)nc(NC(=O)c2cccc([N+](=O)[O-])c2)c1 -3.35%
Cc1ccc(S(=O)(=O)N(NC2=NS(=O)(=O)c3ccccc32)C(=O)c2ccccc2)cc1 -7.36%
S=C(Nc1cccc(Cl)c1)Nc1ccc2cn[nH]c2c1 -14.3%
Cc1cccc(N2C(=O)C3C(c4ccccc4)OC4(C(=O)c5ccccc5C4=O)C3C2=O)c1 (stereo not given) -4.94%
CN(C)/N=C/c1cc(Cl)cc([N+](=O)[O-])c1O -18.9%
Cc1sc2nc(CC(N)=O)[nH]c(=O)c2c1-c1ccccc1 1.92%
O=C(Nc1ccon1)c1cccc(Cl)c1 -28.3%
CCOc1ccc(NC(=O)c2ccc(CSc3nnnn3C)cc2)cc1 -4.67%
C=CCN1c2ccccc2[C@]23C[C@@H](C(=O)OC)N(S(=O)(=O)c4ccc([N+](=O)[O-])cc4)C2=NC(C(=O)OC)=C(C(=O)OC)[C@H]13 -18.4%
CCOC(=O)c1nnn(-c2nc(OC)nc(N(C)C)n2)c1-c1ccccc1 -1.76%
CC(C)(C)c1ccc(C(=O)NCCC(=O)NCc2ccco2)cc1 -15.3%
O=C(NCc1ccco1)c1ccc(Cn2c(=O)c3sccc3n(Cc3ccc(F)cc3)c2=O)cc1 -17.7%
CCn1cc(CNC(=O)c2cc([N+](=O)[O-])c(C)c([N+](=O)[O-])c2)cn1 -7.17%
COc1ccc(C2CC(c3ccccc3)=NN2C(=O)CSc2nccc(=O)[nH]2)cc1 (stereo not given) -5.74%
O=C1c2cccc3cc(Br)cc(c23)C(=O)N1Nc1ccccc1 -5.3%
CSc1ccccc1NC(=O)Cc1ccc(Br)cc1 -10.6%
COc1ccc(CCN(C(=O)COc2ccccc2)c2nc(-c3ccccc3)cs2)cc1OC -5.33%
Cn1cccc1/C=C1\SC(=S)N(NC(=O)c2ccc(Cl)cc2)C1=O -8.93%
COC(=O)c1ccc(NC(=O)Nc2ccc(C)cc2)cc1 -17.3%
C=C/C1=C/Cc2ccccc2[C@H](C[N+](=O)[O-])C(C(=O)OC)(C(=O)OC)C1 -16.5%
Cn1c(=NC(=O)c2cnccn2)sc2ccccc21 -8.2%
COc1ccc(Br)cc1CN(C)CC(=O)Nc1cc(Cl)cc(Cl)c1 -12.1%
Cc1ccccc1N/C(SCc1ccc(Cl)cc1)=C(/C#N)C(N)=O -18.2%
CCCc1cc(-c2n[nH]c(=S)n2CC)c2ccccc2n1 -28.5%
CCOC(=O)c1cnc(SCC(=O)Nc2cccc(OC)c2)nc1N -14.8%
COC(=O)Cc1ccc(NC(=S)NCc2ccc(Cl)cc2)cc1 -8.96%
Cc1nnc(SCC(=O)N2CCc3ccccc3C2)s1 -6.45%
COc1cc(CC(=O)NCc2cccs2)cc(OC)c1OC -17%
Cc1ccc(C(c2nnnn2CS(=O)(=O)c2ccc(C)cc2)N2CCC(C(N)=O)CC2)cc1 (stereo not given) -7.21%
Cc1ccnc(NC(=O)c2ccoc2C)c1 -2.58%
O=C(COC(=O)Cn1cnc2ccccc2c1=O)NCC12CC3CC(CC(C3)C1)C2 -2.81%
Cn1c(=O)c(Sc2ccc(Cl)cc2)c(O)c2ccccc21 -12.7%
COC(=O)c1cc(C(=O)OC)cc(N2C(=O)CC(N3CCN(c4ccccc4)CC3)C2=O)c1 (stereo not given) -19.8%
O=C(Nc1ccccc1C(=O)NCCCn1ccnc1)c1ccc(Cl)cc1Cl -7.71%
COCCOC(=O)c1c(C)oc2cc(Br)c(OCC(N)=O)cc12 -7.04%
Cn1cc(/C=C/c2nc3ccccc3c(=O)n2-c2cccc([N+](=O)[O-])c2)c2ccccc21 -11.6%
O=S(=O)(NCCSc1ccccn1)c1ccc(Cl)cc1 -1.01%
COc1ccc(CNC(=O)CN(Cc2ccc(Cl)cc2)S(C)(=O)=O)cc1 -5.79%
CCc1ccc(NC(=O)CC2C(=O)NCCN2C(=S)Nc2ccccc2)cc1 (stereo not given) -10.9%
Cc1cccc(C(=O)N2CCCN(C(=O)c3cccc(C)c3)CC2)c1 4.89%
CC(C)NC(=O)CSc1ccccc1C(=O)NCc1ccc2c(c1)OCO2 -1.41%
Cc1ccc(-c2cn3cc([N+](=O)[O-])ccc3n2)cc1 -11.8%
Cc1cccc(C(=O)NCC(=O)OCC(=O)N2CC3(C)CC2CC(C)(C)C3)c1 (stereo not given) -5.91%
Cc1nnc(OCC(=O)NCCC2=CCCCC2)c2ccccc12 -17.6%
CCOC(=O)c1cccnc1NC(=O)c1ccncc1 -2.52%
O=C(Oc1ccccc1)c1ccc2nccnc2c1 -13%
CCNC(=S)N(CCc1c(C)[nH]c2ccc(C)cc12)Cc1ccco1 -13.1%
CSC1=N/C(=C\c2ccc3c(c2)OCO3)C(=O)S1 -15.7%
CC(C)=C(NC(=O)c1ccccc1)C(=O)N/N=C(\C)c1ccccc1O -7.72%
CCCCC(O)(CCCC)C(=O)NN(C(=O)CCl)c1ccccc1 -6.18%
COC(=O)/C(=C1\Oc2ccc(C(C)(C)C)cc2S1)C(F)(F)F -12.2%
COCCNC(=O)c1ccc(N2CCC3(CC2)OCCO3)c([N+](=O)[O-])c1 -17.4%
Cn1c(=O)c2cn(-c3cccc4ccccc34)cc2n(C)c1=O -20.9%

Potency, active:
CCN(CC)c1ccc(/C=N/Nc2nc(C)cc(C)n2)c(O)c1 20 µM
O=C(c1cccnc1)N(c1cc2sc(=O)oc2c2ccccc12)S(=O)(=O)c1ccccc1 17.8 µM
CCc1nnc(NS(=O)(=O)c2ccc(N=Cc3c(C)[nH]n(-c4ccc(C)cc4)c3=O)cc2)s1 25.1 µM
CCn1c(=N)n(CC(=O)c2cccc(OC)c2)c2ccccc21 35.5 µM
COc1ccccc1CNc1ncnc2ccc(-c3c(C)noc3C)cc12 6.31 µM
COC(=O)c1cccc(-n2[nH]nnc2=S)c1 28.2 µM
Cc1c(Cl)cccc1NC(=O)Nc1ccc(C(=O)N2CCCC2)cc1 14.1 µM
CC(C)Cc1cc(C(=O)Nc2cc(Br)ccc2O)no1 25.1 µM
O=C1C=C(c2ccc(Cl)cc2)C(=O)N1Nc1ccccc1 22.4 µM
COc1ccc(-c2cn(-c3ccc(OC)cc3)c(=S)[nH]2)cc1 25.1 µM
CC(C)(C)c1ccc(C(=O)CSc2ncn[nH]2)cc1 25.1 µM
O=S(=O)(Nc1ccc(Oc2ncccn2)c(Cl)c1)c1ccc(F)cc1 35.5 µM
CCOC(=O)c1sc(=S)n(-c2cccc(OC)c2)c1N 28.2 µM
Cn1c(=NC(=O)CSCC(=O)N2CCCCC2)sc2ccccc21 22.4 µM
O=C(c1ccc2c(c1)OCO2)N1CCOCC1 14.1 µM
CC(CCc1ccccc1)NC(=O)c1ccc(Br)o1 (stereo not given) 15.8 µM
Cc1nc2ccc(C(=O)N3CCSCC3)cc2s1 1.58 µM
Cc1cccn2c(=O)c(/C=C(\C#N)S(=O)(=O)c3ccc(Cl)cc3)c(N3CCC(C(N)=O)CC3)nc12 15.8 µM
CCCCCCC(=O)N(O)C1CC(=O)N(c2ccccc2)C1=O (stereo not given) 15.8 µM
COc1cc(NS(=O)(=O)c2ccc(N/C=C(\C=O)c3nc4cc(Cl)ccc4o3)cc2)nc(OC)n1 14.1 µM
CCN(CC)S(=O)(=O)c1cccc(-c2n[nH]c(=S)n2/N=C/c2ccc(C(=O)OC)cc2)c1 6.31 µM
Cc1nnc(SCC(=O)NC2CCCC2)s1 28.2 µM
